Source: PubChem BioAssay (several laboratories)
PLCg1 inh = PLC-gamma1 enzyme inhibitors, primary screen, biochemical, fluorescence, purified enzyme. 1-phosphatidylinositol 4,5-bisphosphate phosphodiesterase gamma-1 (Homo sapiens), P19174. fluorogenic substrate. inhibition, % at 12.2 µM. 0.84% of 370,000 active. AID 720700, 2013; in the data active = inhibition above about 9.5%
Target sequence (P19174 whole entry, looked up): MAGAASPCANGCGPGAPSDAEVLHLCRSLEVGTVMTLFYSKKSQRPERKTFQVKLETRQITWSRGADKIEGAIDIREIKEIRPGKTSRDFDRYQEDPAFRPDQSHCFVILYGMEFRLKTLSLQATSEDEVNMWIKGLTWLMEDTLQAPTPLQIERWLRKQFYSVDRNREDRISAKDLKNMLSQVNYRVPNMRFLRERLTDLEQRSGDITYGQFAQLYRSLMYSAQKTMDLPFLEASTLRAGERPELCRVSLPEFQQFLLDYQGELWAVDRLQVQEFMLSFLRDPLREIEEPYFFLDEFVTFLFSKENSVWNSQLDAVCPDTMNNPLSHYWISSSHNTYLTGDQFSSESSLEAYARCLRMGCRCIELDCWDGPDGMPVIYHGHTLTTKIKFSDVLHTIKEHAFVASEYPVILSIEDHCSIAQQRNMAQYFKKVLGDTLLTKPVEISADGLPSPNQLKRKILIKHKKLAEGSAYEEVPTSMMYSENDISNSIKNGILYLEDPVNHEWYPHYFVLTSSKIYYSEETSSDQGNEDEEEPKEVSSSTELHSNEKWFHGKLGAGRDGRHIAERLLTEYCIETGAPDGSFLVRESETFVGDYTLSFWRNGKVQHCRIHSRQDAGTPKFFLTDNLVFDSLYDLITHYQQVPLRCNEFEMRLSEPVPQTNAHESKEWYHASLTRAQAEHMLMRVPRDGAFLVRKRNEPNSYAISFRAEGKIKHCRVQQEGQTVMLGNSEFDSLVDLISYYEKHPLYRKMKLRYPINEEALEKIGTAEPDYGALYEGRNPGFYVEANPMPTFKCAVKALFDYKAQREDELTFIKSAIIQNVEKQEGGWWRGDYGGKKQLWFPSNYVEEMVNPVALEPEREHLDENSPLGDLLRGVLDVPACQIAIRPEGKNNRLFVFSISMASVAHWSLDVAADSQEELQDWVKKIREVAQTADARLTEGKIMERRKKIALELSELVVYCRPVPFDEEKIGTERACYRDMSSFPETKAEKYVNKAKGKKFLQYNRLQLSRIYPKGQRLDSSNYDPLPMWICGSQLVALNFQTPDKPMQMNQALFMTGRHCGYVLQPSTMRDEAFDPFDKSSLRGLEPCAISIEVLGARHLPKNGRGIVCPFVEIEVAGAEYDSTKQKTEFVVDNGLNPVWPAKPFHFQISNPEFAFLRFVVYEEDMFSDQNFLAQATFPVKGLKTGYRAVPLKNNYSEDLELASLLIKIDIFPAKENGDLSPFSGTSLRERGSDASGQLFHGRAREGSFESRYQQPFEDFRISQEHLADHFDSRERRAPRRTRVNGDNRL
Rce1 inhib = yeast Rce1p protease inhibitors, primary screen, biochemical, fluorescence, cell-free homogeneous; CAAX prenyl protease 2 (Saccharomyces cerevisiae (strain ATCC 204508 / S288c)), Q03530; yeast membranes, quenched prenylated peptide cleavage fluorescence; calls only; 0.27% of 290,000 active;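 active = fall in fluorescence gain of 50% or more versus controls, with final raw signal at or below 3038400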;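 note: plate controls were neutral control wells for no effect and wells lacking membranes for full effect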
PLC-beta3 inh = human PLC-beta3 inhibitors, primary screen, biochemical, fluorescence; Purified PLC-beta3, fluorogenic substrate; inhibition, % at 12.2 µM; 0.18% of 370,000 active; in the data active = inhibition above about 11%;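 note: 0% = median of compound wells on plate and 100% = full blocker control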
ADAM17 inh = ADAM17 inhibitors, primary screen, biochemical, QFRET. Disintegrin and metalloproteinase domain-containing protein 17 (Homo sapiens), P78536. recombinant ADAM17, EDANS/DABCYL FRET peptide cleavage. inhibition, % at 6.95 µM. 0.83% of 370,000 active;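 active = inhibition above the mean of compounds lying between control limits plus 3 SD, set per campaign, cut at about 8.5% in these data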;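 note: 0% = DMSO-only wells as the low control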
ADAM10 inh = human ADAM10 inhibitors, primary screen, biochemical, QFRET, HTS; Disintegrin and metalloproteinase domain-containing protein 10 (Homo sapiens), O14672; 0.62% of 370,000 active; recombinant ADAM10, EDANS/DABCYL FRET peptide cleavage, 3 h; AID 720582, 2013; inhibition, % at 7 µM;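 active = inhibition above a per-campaign cutoff equal to the mean of compounds falling between control-based bounds plus 3 SD, cut at about 20% in these data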;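 note: 0% = DMSO wells while the 100% control is not disclosed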
ADAM10 confirm = human ADAM10 inhibitors, confirmation, biochemical, QFRET, triplicate. shares compounds with ADAM10 inh. ADAM10 QFRET peptide cleavage, EDANS fluorescence. inhibition, % at 6.95 µM. 1% of 2,100 active. AID 743208, 2013;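 active = inhibition above about 20% chosen separately for each screening run, limit read from the data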;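 note: 0% = DMSO wells and 100% = marimastat wells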
ADAM17 counter = ADAM17 inhibitors, counter-screen for ADAM10 exosite inhibitor project, biochemical, QFRET, high throughput; shares compounds with ADAM10 inh; ADAM17 QFRET peptide cleavage, EDANS fluorescence; inhibition, % at 6.95 µM; 0.5% of 2,100 active; AID 743214, 2013;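 active = mean triplicate inhibition above the solvent-only control wells' mean plus 3 SD, cut at about 12% in these data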;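 note: 0% = DMSO wells and 100% = marimastat wells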
Numbers without * were called inactive. Only some compounds are listed: those with a hit (about 2.1% of all), similar ones and a draw of the others.

For CSc1ncccc1C(=O)OCC(=O)c1ccc(S(=O)(=O)N2CCCCC2)cc1 the results were PLCg1 inh 0, Rce1 inhib inactive, PLC-beta3 inh 5, ADAM17 inh 3 and ADAM10 inh 14.
For CC(C)C(C(=O)Nc1ccc(S(N)(=O)=O)cc1)N1C(=O)c2ccccc2C1=O (configuration not stated) the results were PLCg1 inh 3, Rce1 inhib inactive, PLC-beta3 inh 7, ADAM17 inh 1 and ADAM10 inh 5.
Screening Nc1nc2c(nnn2C2CC(O)C(CO)O2)c(=O)[nH]1 (configuration not stated) returned PLCg1 inh -3, PLC-beta3 inh -2, ADAM17 inh -4 and ADAM10 inh -9.
`COc1ccccc1-c1ccc2c(c1)C(C)(Cc1cc(Cl)ccc1C(F)(F)F)C(=O)N2` (configuration not stated) gave PLCg1 inh -2, PLC-beta3 inh 1, ADAM17 inh 7, ADAM10 inh 21*, ADAM10 confirm 4 and ADAM17 counter 1.
For O=C(NC1CCCN(Cc2ccc(Cl)cc2)C1)c1cccc(F)c1 (configuration not stated) the results were PLCg1 inh 1, Rce1 inhib inactive, PLC-beta3 inh -1, ADAM17 inh -2, ADAM10 inh 82*, ADAM10 confirm 1 and ADAM17 counter 0.
For CN(C)S(=O)(=O)n1cc(/C=C(\NC(=O)c2ccccc2Cl)C(=O)NCCCN2CCOCC2)c2ccccc21 the results were PLCg1 inh 4, Rce1 inhib inactive, PLC-beta3 inh 1, ADAM17 inh 6 and ADAM10 inh 6.
For Cc1cccc(N2CCN(S(=O)(=O)c3ccc4c(c3)NC(=O)CS4)CC2)c1C the results were PLCg1 inh -4, Rce1 inhib inactive, PLC-beta3 inh -8, ADAM17 inh 8, ADAM10 inh 23*, ADAM10 confirm 8 and ADAM17 counter 2.
Screening CN(C)c1ccc(P(=O)(Nc2ccccc2)N2CCOCC2)c(NC(=O)c2cccs2)c1 (configuration not stated) returned PLCg1 inh -3, Rce1 inhib inactive, PLC-beta3 inh 3, ADAM17 inh 0 and ADAM10 inh -10.
CCN(CC(=O)Nc1ccc(NC(C)=O)cc1)C(=O)CCCc1nc2ccccc2s1 was read as PLCg1 inh 1, PLC-beta3 inh -4, ADAM17 inh -2 and ADAM10 inh -15.
For CCOc1nc(N2CCOCC2)nc(C)c1[N+](=O)[O-] the results were PLCg1 inh 4, Rce1 inhib inactive, PLC-beta3 inh 5, ADAM17 inh 1, ADAM10 inh 20*, ADAM10 confirm 1 and ADAM17 counter 0.
`N#C/C(=N\Nc1cccc(Cl)c1)C(=O)c1ccccc1` gave PLCg1 inh 3, Rce1 inhib inactive, PLC-beta3 inh 0, ADAM17 inh 8, ADAM10 inh 20*, ADAM10 confirm -1 and ADAM17 counter -1.
Screening CCOc1cc(/C=N/NC(=O)COc2ccc(C)cc2)ccc1OC(=O)c1cccs1 returned PLCg1 inh 1, Rce1 inhib inactive, PLC-beta3 inh 4, ADAM17 inh 4, ADAM10 inh 21*, ADAM10 confirm 10 and ADAM17 counter 2.
Screening COc1cccc(N2CCN(Cc3nc4scc(-c5ccccc5)c4c(=O)[nH]3)CC2)c1 returned PLCg1 inh -12, Rce1 inhib inactive, PLC-beta3 inh -13, ADAM17 inh 3 and ADAM10 inh 0.
O=C(Nc1nc2ccccc2s1)C1c2ccccc2Oc2ccccc21 was read as PLCg1 inh 1, Rce1 inhib inactive, PLC-beta3 inh 2, ADAM17 inh 8, ADAM10 inh 28*, ADAM10 confirm 10 and ADAM17 counter 3.
`CN(C(=O)[C@@H](C1CC1)[C@@H](O)c1ccc2ccccc2c1)c1ccccc1` gave PLCg1 inh 10*, PLC-beta3 inh 0, ADAM17 inh 5, ADAM10 inh 87*, ADAM10 confirm 0 and ADAM17 counter 0.
`COc1ccc(NC(=O)Cn2nnc(-c3ccccc3NS(=O)(=O)c3ccc(OC)cc3)n2)cc1` gave PLCg1 inh 0, Rce1 inhib inactive, PLC-beta3 inh 2, ADAM17 inh -1 and ADAM10 inh -3.
Screening O=C(OCC(=O)N1CCCC1)c1ccc(S(=O)(=O)Nc2ccccc2)cc1 returned PLCg1 inh -1, Rce1 inhib inactive, PLC-beta3 inh -5, ADAM17 inh -4 and ADAM10 inh 0.
Screening NC1=NC2(CCCCC2)n2c(nc3ccccc32)N1 returned PLCg1 inh -1, Rce1 inhib inactive, PLC-beta3 inh 2, ADAM17 inh 2 and ADAM10 inh 2.
CC(=O)c1cccc(NC(=O)Cc2cccs2)c1 was read as PLCg1 inh 1, Rce1 inhib inactive, PLC-beta3 inh 1, ADAM17 inh 0 and ADAM10 inh 6.
For NS(=O)(=O)c1cccc(NC(=O)CCSc2ccccc2Cl)c1 the results were PLCg1 inh 1, Rce1 inhib inactive, PLC-beta3 inh -3, ADAM17 inh -1 and ADAM10 inh -9.
O=S(=O)(NCc1ccc(Cl)c(Cl)c1)c1cc(Cl)ccc1N1CC[C@@H](O)C1 was read as PLCg1 inh -1, PLC-beta3 inh -5, ADAM17 inh 8, ADAM10 inh 21*, ADAM10 confirm 7 and ADAM17 counter 2.
Screening CCOC(=O)c1c(NC(=O)CSc2nnc(-c3ccccc3)n2CC)sc(C(C)=O)c1C returned PLCg1 inh 9, Rce1 inhib inactive, PLC-beta3 inh 3, ADAM17 inh 4, ADAM10 inh 23*, ADAM10 confirm -2 and ADAM17 counter 0.
`C=CCC[C@H](CCCCC)OC(=O)/C=C/[C@@H](O)[C@H](O)C[C@@H](O)CC=C` gave PLCg1 inh 3, PLC-beta3 inh 2, ADAM17 inh 7, ADAM10 inh 21*, ADAM10 confirm 0 and ADAM17 counter 0.
`Cc1ccc(C2(c3ccc(C)cc3)CC2C(=O)Nc2ccc([N+](=O)[O-])cc2O)cc1` (configuration not stated) gave PLCg1 inh 9, Rce1 inhib inactive, PLC-beta3 inh 12*, ADAM17 inh 19*, ADAM10 inh 42*, ADAM10 confirm 11 and ADAM17 counter 4.
For Cc1ccccc1-c1csc(C(O)c2ccc(F)c(F)c2)n1 (configuration not stated) the results were PLCg1 inh 4, PLC-beta3 inh -1, ADAM17 inh 4 and ADAM10 inh -3.
